Laboratory results published in PubChem BioAssay (EPA / NIEHS).
Results filed as inconclusive are left out. Active and inactive are the calls of the source. Rule for the calls, unless noted: active = hit-call score of the fitted dose curve at least 0.9, where 1 is the maximum; inactive = score below 0.9.

Key:
[1] = ATG_NFI_CIS: Attagene CIS-FACTORIAL HepG2 Assay for human Nuclear Factor I (NFI) (AID 2282989); settings: HepG2 cis-regulatory reporter, NFI response element transcription; actives raise or lower the signal
Outline: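 Transient MRTU transfection of HepG2 → 24 h chemical dosing → total RNA, oligo(dT) RT → PCR, 6-FAM primer extension, HpaI cut → capillary electrophoresis. Endpoint fitted bidirectionally relative to DMSO.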

[2] = ATG_NF_kB_CIS: Attagene CIS-FACTORIAL HepG2 Assay for human Nuclear Factor Kappa B (NF-kB) (AID 2282991); settings: HepG2 Attagene cis-factorial NF-kB reporter mRNA; actives raise or lower the signal
Outline: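 HepG2 cells transfected with cis-promoter-driven reporter units, so endogenous transcription factor activity is measured. Reporter mRNA quantified 24 h after dosing by RT-PCR and capillary electrophoresis, with bidirectional fitting against DMSO.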

[3] = ATG_Oct_MLP_CIS: Attagene CIS-FACTORIAL HepG2 Assay for human Octamer-Binding Transcription Factor (Oct) (AID 2282993); settings: HepG2 Attagene cis-factorial Oct reporter, mRNA; actives raise or lower the signal
Outline: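 Transient MRTU transfection of HepG2 → 24 h compound treatment → RNA isolation, reverse transcription, PCR → 6-FAM primer extension, HpaI digest → capillary electrophoresis. Activity fitted both directions against DMSO.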

[4] = molecular target: Cellular tumor antigen p53 (Homo sapiens) (UniProt P04637); assay: ATG_p53_CIS: Attagene CIS-FACTORIAL HepG2 Assay for human p53 Transcription Factor (AID 2282994); settings: HepG2 p53 cis-element reporter, Attagene mRNA; actives raise or lower the signal
Chain of Cellular tumor antigen p53 (Homo sapiens) (P04637 whole entry, looked up): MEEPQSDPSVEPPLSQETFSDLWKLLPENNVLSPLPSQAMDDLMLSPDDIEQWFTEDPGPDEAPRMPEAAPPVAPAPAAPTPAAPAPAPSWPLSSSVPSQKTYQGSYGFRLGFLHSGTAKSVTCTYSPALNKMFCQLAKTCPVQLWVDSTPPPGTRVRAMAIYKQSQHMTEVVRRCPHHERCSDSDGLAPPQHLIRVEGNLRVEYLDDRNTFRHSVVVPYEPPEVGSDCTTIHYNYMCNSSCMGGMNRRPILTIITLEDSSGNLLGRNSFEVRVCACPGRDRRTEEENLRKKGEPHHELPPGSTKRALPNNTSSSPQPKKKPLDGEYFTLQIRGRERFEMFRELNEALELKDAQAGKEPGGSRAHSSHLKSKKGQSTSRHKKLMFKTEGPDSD
Outline: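 HepG2 cells transiently transfected with multiplexed cis-regulated reporter transcription units read endogenous TF activity. After 24 h compound exposure, reporter mRNA was quantified by RT-PCR, fluorescent labelling, HpaI digestion and capillary electrophoresis; bidirectional fits versus DMSO baseline.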

[5] = molecular target: human Peroxisome Proliferator-activated Receptor delta (PPARd), PPARD (gene 5467) (UniProt Q03181); assay: ATG_PPARd_TRANS: Attagene TRANS-FACTORIAL HepG2 Assay for human Peroxisome Proliferator-activated Receptor delta (PPARd) (AID 2283002; active = hit-call score of the fitted dose curve at least 0.9, where 1 is the maximum)
Chain of human Peroxisome Proliferator-activated Receptor delta (PPARd), PPARD (gene 5467) (Q03181 whole entry, looked up, the tested form may be a part): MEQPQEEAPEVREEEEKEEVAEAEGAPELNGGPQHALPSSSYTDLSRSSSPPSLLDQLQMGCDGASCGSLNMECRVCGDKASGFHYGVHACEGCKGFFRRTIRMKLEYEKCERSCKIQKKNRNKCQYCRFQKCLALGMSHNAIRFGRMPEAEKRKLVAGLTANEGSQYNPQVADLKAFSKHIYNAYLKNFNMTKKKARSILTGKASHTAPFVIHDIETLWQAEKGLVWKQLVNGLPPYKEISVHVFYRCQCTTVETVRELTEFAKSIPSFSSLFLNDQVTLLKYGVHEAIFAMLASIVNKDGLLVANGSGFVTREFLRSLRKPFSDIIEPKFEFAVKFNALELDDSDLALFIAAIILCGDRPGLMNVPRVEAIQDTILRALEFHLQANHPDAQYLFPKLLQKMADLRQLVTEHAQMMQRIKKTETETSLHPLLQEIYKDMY
Outline: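 Transient HepG2 transfection (multiple GAL4-UAS RTUs, chimeric receptor-Gal4); 24 h dosing; total RNA → oligo(dT) RT → PCR → 6-FAM primer extension → HpaI cut → CE. Positive direction vs DMSO.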

[6] = molecular target: Peroxisome proliferator-activated receptor gamma (Homo sapiens) (UniProt P37231); assay: ATG_PPARg_TRANS: Attagene TRANS-FACTORIAL HepG2 Assay for human Peroxisome Proliferator-activated Receptor-gamma (PPARg) (AID 2283007; active = hit-call score of the fitted dose curve at least 0.9, where 1 is the maximum)
Chain of Peroxisome proliferator-activated receptor gamma (Homo sapiens) (P37231 whole entry, looked up, the tested form may be a part): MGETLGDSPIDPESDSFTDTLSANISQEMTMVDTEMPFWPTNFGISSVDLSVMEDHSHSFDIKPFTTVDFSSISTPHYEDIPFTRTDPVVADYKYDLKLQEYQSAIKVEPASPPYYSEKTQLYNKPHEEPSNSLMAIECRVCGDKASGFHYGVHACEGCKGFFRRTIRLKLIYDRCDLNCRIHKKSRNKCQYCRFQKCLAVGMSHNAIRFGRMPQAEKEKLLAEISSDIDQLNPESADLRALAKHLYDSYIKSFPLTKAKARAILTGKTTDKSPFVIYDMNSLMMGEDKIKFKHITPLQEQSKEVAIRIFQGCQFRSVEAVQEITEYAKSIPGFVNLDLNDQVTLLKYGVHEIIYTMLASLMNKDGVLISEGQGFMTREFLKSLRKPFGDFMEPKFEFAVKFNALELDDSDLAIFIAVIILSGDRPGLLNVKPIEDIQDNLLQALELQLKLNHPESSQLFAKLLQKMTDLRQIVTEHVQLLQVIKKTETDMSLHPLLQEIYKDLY
Outline: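 HepG2 cells are transiently transfected with GAL4-UAS reporter units driven by chimeric NR-Gal4 fusions and dosed for 24 h. Reporter mRNA is quantified by RT-PCR, 6-FAM labelling, HpaI digestion and capillary electrophoresis. Induction is scored against DMSO.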

[7] = molecular target: Nuclear receptor subfamily 1 group I member 2 (Homo sapiens) (UniProt O75469); assay: ATG_PXR_TRANS: Attagene TRANS-FACTORIAL HepG2 Assay for human Pregnane X Receptor (PXR) (AID 2283008; active = hit-call score of the fitted dose curve at least 0.9, where 1 is the maximum)
Chain of Nuclear receptor subfamily 1 group I member 2 (Homo sapiens) (O75469 whole entry, looked up, the tested form may be a part): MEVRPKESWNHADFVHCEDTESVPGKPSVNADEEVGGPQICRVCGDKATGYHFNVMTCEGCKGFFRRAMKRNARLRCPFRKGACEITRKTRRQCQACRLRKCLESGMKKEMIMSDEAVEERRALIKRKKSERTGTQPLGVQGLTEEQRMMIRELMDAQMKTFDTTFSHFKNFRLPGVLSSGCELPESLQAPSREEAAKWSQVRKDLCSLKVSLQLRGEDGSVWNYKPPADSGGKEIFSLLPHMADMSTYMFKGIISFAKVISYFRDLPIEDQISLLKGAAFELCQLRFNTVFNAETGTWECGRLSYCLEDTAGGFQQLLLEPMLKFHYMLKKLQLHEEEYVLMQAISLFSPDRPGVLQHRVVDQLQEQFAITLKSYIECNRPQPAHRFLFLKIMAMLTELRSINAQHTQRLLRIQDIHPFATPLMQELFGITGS
Outline: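 HepG2 cells transiently transfected with multiple reporter units, here a PXR-GAL4 chimera driving a GAL4-UAS reporter; 24 h compound exposure. Reporter mRNA measured by RT-PCR, FAM labelling and capillary electrophoresis; gain of signal fitted against DMSO baseline.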

[8] = molecular target: Myc proto-oncogene protein (Homo sapiens) (UniProt P01106); assay: ATG_Myc_CIS: Attagene CIS-FACTORIAL HepG2 Assay for human Myelocytomatosis (Myc) Proto-Oncogene Transcription Factor (AID 2282990); settings: HepG2, Attagene cis-reporter transcription factor activity; actives raise or lower the signal
Chain of Myc proto-oncogene protein (Homo sapiens) (P01106 whole entry, looked up): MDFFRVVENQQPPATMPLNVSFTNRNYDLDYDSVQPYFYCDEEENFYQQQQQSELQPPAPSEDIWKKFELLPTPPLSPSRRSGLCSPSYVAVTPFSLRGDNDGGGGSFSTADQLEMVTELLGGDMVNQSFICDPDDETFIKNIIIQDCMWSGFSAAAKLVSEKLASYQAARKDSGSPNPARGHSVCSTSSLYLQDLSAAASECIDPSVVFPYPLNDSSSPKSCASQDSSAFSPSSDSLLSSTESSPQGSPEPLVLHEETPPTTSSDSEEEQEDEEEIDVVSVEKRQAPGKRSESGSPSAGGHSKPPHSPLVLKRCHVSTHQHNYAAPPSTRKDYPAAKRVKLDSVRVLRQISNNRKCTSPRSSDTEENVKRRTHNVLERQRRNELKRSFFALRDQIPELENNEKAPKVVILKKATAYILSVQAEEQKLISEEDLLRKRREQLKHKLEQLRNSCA
Outline: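 HepG2, transient MRTU transfection (cis promoters, endogenous TFs); 24 h dosing; TriZol RNA → oligo(dT) RT → PCR → 6-FAM primer extension → HpaI cut → CE. Bidirectional fit vs DMSO.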

[9] = BSK_3C_TissueFactor: BioMAP Diversity Plus: 3C Assay for Tissue Factor Biomarker Activity (AID 2282997); settings: BioMAP 3C HUVEC, tissue factor biomarker readout; actives raise or lower the signal
Outline: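 Dosing of human umbilical vein endothelial cells preceded a 24 h incubation. Tissue Factor was then read by ELISA, with increases and decreases both scored relative to DMSO controls.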

[10] = BSK_3C_uPAR: BioMAP Diversity Plus: 3C Assay for Urokinase-type plasminogen activator receptor (uPAR) Biomarker Activity (AID 2282998); settings: BioMAP 3C HUVEC, uPAR biomarker ELISA; actives raise or lower the signal
Outline: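 ELISA readout of uPAR on human vascular endothelium (umbilical vein primary cells), taken 24 h after chemical dosing. Increases and decreases are both fitted relative to DMSO vehicle.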

[11] = BSK_3C_VCAM1: BioMAP Diversity Plus: 3C Assay for Vascular cell adhesion molecule 1 (VCAM1) Biomarker Activity (AID 2282999); settings: BioMAP 3C HUVEC, VCAM1 ELISA, cytokine-stimulated; actives raise or lower the signal
Outline: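 Endothelial cells from human umbilical vein are treated with test chemical. At 24 h, VCAM-1 is measured by ELISA, and responses in either direction are fitted relative to DMSO.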

[12] = BSK_4H_Eotaxin3: BioMAP Diversity Plus: 4H Assay for Eotaxin 3 Biomarker Activity (AID 2283000); settings: primary human endothelial cells (HUVEC); actives raise or lower the signal
Outline: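 Human umbilical vein endothelial cells (BSK_4H system) dosed with test chemical; Eotaxin-3 (CCL26) measured by ELISA 24 h after dosing. Bidirectional curve fitting relative to DMSO negative control as baseline.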

[13] = read-out: Intercellular Adhesion Molecule 1 (ICAM1), ICAM1 (gene 3383); assay: BSK_3C_ICAM1: BioMAP Diversity Plus: 3C Assay for Intercellular Adhesion Molecule 1 (ICAM1) Biomarker Activity (AID 2283003); settings: primary human endothelial cells (HUVEC); actives raise or lower the signal
Outline: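 ICAM-1 levels measured by ELISA after HUVEC cultures in the 3C system had been dosed for 24 h. Gain or loss of signal relative to DMSO was fitted in both directions.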

[14] = BSK_3C_Proliferation: Cell Proliferation Assessment in the BioMAP Diversity Plus: 3C Assay (AID 2283006); settings: primary human endothelial cells (HUVEC);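 for AC50: potency may reflect either rise or fall in cell number versus DMSO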
Outline: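 Read-out is total protein by SRB absorbance at 560 nm, taken as a proxy for relative cell number. Primary human umbilical vein endothelium cultured below confluence was dosed for 48 h, TCA-fixed and SRB-stained; curves were fitted bidirectionally versus DMSO.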

[15] = molecular target: human Retinoic Acid Receptor gamma (RARg), RARG (gene 5916) (UniProt P13631); assay: ATG_RARg_TRANS: Attagene TRANS-FACTORIAL HepG2 Assay for human Retinoic Acid Receptor gamma (RARg) (AID 2283009; active = hit-call score of the fitted dose curve at least 0.9, where 1 is the maximum)
Chain of human Retinoic Acid Receptor gamma (RARg), RARG (gene 5916) (P13631 whole entry, looked up): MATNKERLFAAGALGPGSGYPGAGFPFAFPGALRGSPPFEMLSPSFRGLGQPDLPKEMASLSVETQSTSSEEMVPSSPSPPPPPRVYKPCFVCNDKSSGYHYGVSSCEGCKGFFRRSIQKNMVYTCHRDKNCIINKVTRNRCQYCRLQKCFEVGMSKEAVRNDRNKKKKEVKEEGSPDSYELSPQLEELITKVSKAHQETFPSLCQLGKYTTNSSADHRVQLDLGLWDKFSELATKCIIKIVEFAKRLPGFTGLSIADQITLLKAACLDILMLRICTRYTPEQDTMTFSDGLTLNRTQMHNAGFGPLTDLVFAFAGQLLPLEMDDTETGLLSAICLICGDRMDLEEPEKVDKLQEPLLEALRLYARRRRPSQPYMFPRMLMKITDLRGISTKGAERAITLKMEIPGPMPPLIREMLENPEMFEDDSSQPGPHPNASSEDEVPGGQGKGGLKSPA
Outline: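 Transient transfection of HepG2 with multi-reporter constructs, then 24 h chemical treatment. Total RNA isolated, reverse-transcribed, PCR-amplified, fluorescently labelled and resolved by capillary electrophoresis; activity scored as mRNA induction versus DMSO.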

[16] = molecular target: human RAR-related Orphan Receptor beta (RORb), RORB (gene 6096) (UniProt Q92753); assay: ATG_RORb_TRANS: Attagene TRANS-FACTORIAL HepG2 Assay for human RAR-related Orphan Receptor beta (RORb) (AID 2283010; active = hit-call score of the fitted dose curve at least 0.9, where 1 is the maximum)
Chain of human RAR-related Orphan Receptor beta (RORb), RORB (gene 6096) (Q92753 whole entry, looked up, the tested form may be a part): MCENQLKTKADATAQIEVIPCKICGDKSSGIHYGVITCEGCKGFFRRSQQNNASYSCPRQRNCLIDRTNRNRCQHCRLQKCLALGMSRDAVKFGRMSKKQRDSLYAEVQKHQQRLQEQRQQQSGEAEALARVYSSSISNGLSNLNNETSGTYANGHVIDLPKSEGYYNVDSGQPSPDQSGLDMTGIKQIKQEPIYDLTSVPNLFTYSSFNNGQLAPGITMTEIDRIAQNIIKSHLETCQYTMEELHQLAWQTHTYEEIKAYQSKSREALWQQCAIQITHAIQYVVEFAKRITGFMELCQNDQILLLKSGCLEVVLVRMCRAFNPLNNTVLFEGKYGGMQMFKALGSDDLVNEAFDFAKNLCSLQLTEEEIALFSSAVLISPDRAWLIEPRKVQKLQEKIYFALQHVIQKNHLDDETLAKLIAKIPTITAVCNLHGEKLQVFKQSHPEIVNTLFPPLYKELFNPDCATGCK
Outline: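 Readout is reporter-gene mRNA induction, detected as fluorescence after RT-PCR and capillary electrophoresis, fitted for gain of signal against DMSO controls. Transiently transfected HepG2 liver cells carrying GAL4-UAS reporter constructs were treated for 24 hours.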

[17] = ATG_NRF2_ARE_CIS: Attagene CIS-FACTORIAL HepG2 Assay for human Nuclear Factor Erythroid 2 Related Factor 2 (NFR2) response to Antioxidant Response Elements (ARE) (AID 2282992); settings: HepG2 Attagene ARE/NRF2 reporter, transcription factor activity; actives raise or lower the signal;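 for AC50: reporter mRNA level measured by RT-PCR and capillary electrophoresis fluorescence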
Outline: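 HepG2 cells transiently transfected with multiplexed cis-regulated reporter transcription units measure endogenous transcription factor activity. Reporter mRNA at 24 h is quantified by RT-PCR, fluorescent labelling and capillary electrophoresis, with bidirectional fitting relative to DMSO.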

[18] = molecular target: human Peroxisome Proliferator-activated Receptor alpha (PPARa), PPARA (gene 5465) (UniProt Q07869); assay: ATG_PPARa_TRANS: Attagene TRANS-FACTORIAL HepG2 Assay for human Peroxisome Proliferator-activated Receptor alpha (PPARa) (AID 2283001; active = hit-call score of the fitted dose curve at least 0.9, where 1 is the maximum;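 for AC50: potency for gain of reporter signal over DMSO so agonist or activator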)
Chain of human Peroxisome Proliferator-activated Receptor alpha (PPARa), PPARA (gene 5465) (Q07869 whole entry, looked up, the tested form may be a part): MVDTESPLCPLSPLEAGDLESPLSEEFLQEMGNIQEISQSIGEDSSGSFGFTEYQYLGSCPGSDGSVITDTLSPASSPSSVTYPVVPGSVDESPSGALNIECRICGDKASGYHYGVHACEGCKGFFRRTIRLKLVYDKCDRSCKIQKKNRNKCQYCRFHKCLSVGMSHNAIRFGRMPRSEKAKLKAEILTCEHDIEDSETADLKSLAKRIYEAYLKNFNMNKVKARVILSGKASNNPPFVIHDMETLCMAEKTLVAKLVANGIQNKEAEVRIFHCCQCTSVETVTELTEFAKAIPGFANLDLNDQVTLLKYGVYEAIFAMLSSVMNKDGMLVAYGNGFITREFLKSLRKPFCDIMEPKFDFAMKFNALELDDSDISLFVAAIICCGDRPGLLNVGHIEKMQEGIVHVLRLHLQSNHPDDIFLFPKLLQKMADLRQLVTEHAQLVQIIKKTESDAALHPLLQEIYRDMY
Outline: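 Read-out is fluorescence of reporter cDNA fragments resolved by capillary electrophoresis after RT-PCR. Human HepG2 liver cells carried transfected PPARa-Gal4 chimera and GAL4-UAS reporter units, treated 24 h; activity scored as increase over DMSO.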

[19] = molecular target: Retinoic acid receptor alpha (Homo sapiens) (UniProt P10276); assay: ATG_RARa_TRANS: Attagene TRANS-FACTORIAL HepG2 Assay for human Retinoic Acid Receptor alpha (RARa) (AID 2283005; active = hit-call score of the fitted dose curve at least 0.9, where 1 is the maximum)
Chain of Retinoic acid receptor alpha (Homo sapiens) (P10276 whole entry, looked up, the tested form may be a part): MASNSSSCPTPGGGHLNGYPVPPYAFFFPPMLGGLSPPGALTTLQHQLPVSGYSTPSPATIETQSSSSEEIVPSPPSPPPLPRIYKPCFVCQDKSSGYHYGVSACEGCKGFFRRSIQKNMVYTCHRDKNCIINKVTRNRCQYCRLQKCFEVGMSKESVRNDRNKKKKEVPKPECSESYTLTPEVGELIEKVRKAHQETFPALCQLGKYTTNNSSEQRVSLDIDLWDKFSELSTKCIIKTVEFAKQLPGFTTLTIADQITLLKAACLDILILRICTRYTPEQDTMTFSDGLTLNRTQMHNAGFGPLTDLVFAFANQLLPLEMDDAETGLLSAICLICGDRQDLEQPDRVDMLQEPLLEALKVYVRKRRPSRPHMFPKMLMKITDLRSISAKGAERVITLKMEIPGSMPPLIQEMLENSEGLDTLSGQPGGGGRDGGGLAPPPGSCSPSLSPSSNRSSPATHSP
Outline: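 Reporter transcripts, measured by RT-PCR with fluorescent labeling and capillary electrophoresis after 24 h dosing, reflect activity of an exogenous human RARa–GAL4 fusion in transiently transfected HepG2. Fitted for increase relative to DMSO.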

[20] = molecular target: human Retinoic Acid Receptor beta (RARb), RARB (gene 5915) (UniProt P10826); assay: ATG_RARb_TRANS: Attagene TRANS-FACTORIAL HepG2 Assay for human Retinoic Acid Receptor beta (AID 2283004; active = hit-call score of the fitted dose curve at least 0.9, where 1 is the maximum)
Chain of human Retinoic Acid Receptor beta (RARb), RARB (gene 5915) (P10826 whole entry, looked up, the tested form may be a part): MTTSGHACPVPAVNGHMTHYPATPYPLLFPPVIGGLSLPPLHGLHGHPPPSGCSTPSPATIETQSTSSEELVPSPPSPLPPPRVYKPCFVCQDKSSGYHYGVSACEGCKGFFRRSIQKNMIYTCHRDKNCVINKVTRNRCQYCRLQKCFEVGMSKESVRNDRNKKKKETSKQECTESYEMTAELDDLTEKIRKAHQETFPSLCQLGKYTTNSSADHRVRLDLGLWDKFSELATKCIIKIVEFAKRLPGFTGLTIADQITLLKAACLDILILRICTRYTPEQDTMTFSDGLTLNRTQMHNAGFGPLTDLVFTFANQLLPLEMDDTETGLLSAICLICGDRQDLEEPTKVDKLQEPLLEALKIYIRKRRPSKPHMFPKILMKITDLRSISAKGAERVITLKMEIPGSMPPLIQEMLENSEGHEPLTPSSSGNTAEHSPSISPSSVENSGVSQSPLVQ
Outline: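 Induction of reporter mRNA from a chimeric RARb-Gal4 construct was measured by RT-PCR, FAM labelling, HpaI digestion and capillary electrophoresis. Measurements followed 24 h compound treatment of transiently transfected human HepG2 liver cells, with DMSO as baseline.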

Measured: AC50

C=CC(=O)OCCOC1C2CCC1C1CC=CC12 (stereo not given)
inactive: [1] | [2] | [3] | [4] | [5] | [6] | [7]

COc1ccc2nc(N)sc2c1
inactive: [1] | [8] | [9] | [10] | [11] | [12] | [13] | [14] | [6] | [7] | [15] | [16]

Cc1cc(C)c(C)c(C)c1
inactive: [1] | [17] | [3] | [4] | [5] | [6] | [7] | [15]

COC(=O)c1ccccc1OC
inactive: [1] | [3] | [18] | [7]

CC(C)=CC1CC(C)CCO1 (stereo not given)
inactive: [1] | [2] | [17] | [4] | [18] | [19]

CC(C)(C)c1ccc(-c2ccc(C(C)(C)C)cc2)cc1
inactive: [1] | [17] | [3] | [5] | [7] | [16]

Nc1ccc(-c2ccc(F)cc2)cc1
inactive: [1] | [2] | [17] | [3] | [4] | [5] | [6] | [7]

O=S1(=O)OC(c2ccc(O)cc2)(c2ccc(O)cc2)c2ccccc21
inactive: [1] | [17] | [3] | [5] | [6] | [7]

NNC(=O)c1cccc(C(=O)NN)c1
inactive: [1] | [8] | [3] | [7] | [15]

O=c1cc[nH]c(=S)[nH]1
inactive: [1] | [2] | [17] | [3] | [4] | [5] | [19] | [6] | [7] | [15]

Cc1cc(O)c(Cl)c(C)c1Cl
inactive: [1] | [2] | [3] | [4] | [18]
active: [17] 33.4 µM | [6] 21.9 µM | [7] 26.4 µM

CC(C)=CCC[C@H](C)CCO
inactive: [1] | [2] | [17] | [3] | [4] | [5] | [6] | [7]

CCC(CO)CO
inactive: [1] | [2] | [17] | [3] | [20] | [7]

C1=Cc2ccccc2C1
inactive: [1] | [3] | [18] | [5] | [15]
active: [6] 67.4 µM | [7] 6.06 µM

N=c1ccn2c(n1)O[C@H]1[C@H](O)[C@@H](CO)O[C@H]12
inactive: [1] | [2] | [17] | [3] | [4] | [18]

C=C[Si](OC(C)=O)(OC(C)=O)OC(C)=O
inactive: [1] | [17] | [3] | [4] | [9] | [10] | [11] | [12] | [5] | [13] | [19] | [14] | [15] | [16]
active: [7] 4.82 µM

CC/C=C\C/C=C\C/C=C\CCCCCCCC(=O)O
inactive: [1] | [3] | [5]
active: [17] 48.2 µM | [18] 42.3 µM | [6] 14.6 µM

C=CC(=O)OCCOC(=O)C=C
inactive: [1] | [17] | [5] | [20] | [7] | [15]
active: [3] 26.3 µM

COCCOCCOCCOCCOC
inactive: [1] | [8] | [3] | [18] | [5] | [7]

O=C1CCCC(=O)O1
inactive: [1] | [2] | [17] | [3] | [4] | [18] | [20] | [7] | [16]

C/C=C\C/C=C/CCCCCCCCOC(C)=O
active: [2] 42.8 µM | [17] 26.8 µM | [4] 162 µM | [9] 9.54 µM | [11] 26 µM | [12] 28.9 µM | [14] 22.3 µM | [6] 8.89 µM | [7] 40.8 µM
inactive: [1] | [10] | [18] | [5] | [13] | [16]
